Assay results reported in PubChem BioAssay.
“And” between values parts separate entries of the source, which are not always exact repeats. Equal values may be shown once. For some of these results: Measured potencies and affinities stand elsewhere. The source made the active and inactive calls.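 Rule for the calls, unless noted: active = compounds whose cell count with miR-34 switched on is under 0.7 times the count with it off; inactive = the rest.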

Experiments:
[1] = viability loss with induced miR-34 in A549 – imaging, A549 dox-inducible miR-34, nuclei and caspase counts, primary screen (AID 1347080); conditions: A549 miR-34 inducible, Hoechst nuclei count, 48 h
[2] = MELAS cybrid and Rieske KO viability enhancers – cell-based, MELAS cybrids, Rieske KO mouse fibroblasts, CellTiter-Glo, primary screen (AID 1508586;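 active = mean z-score across replicates of 1.96 or higher in either the MELAS or the Rieske mutant cell line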;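 note: z relative to plate mean and SD of compound and empty wells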); conditions: low glucose
[3] = galactose survival enhancers in mitochondrial complex I cybrids – cell-based, galactose medium, ATP luminescence, primary screen (AID 1645843;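 active = z-score of at least 1.8 in each of two replicates, scored against plate mean and spread of sample wells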;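 note: positive z means more ATP and so rescue of galactose-driven cybrid death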); conditions: complex I mutant cybrid cells, 72 h, stronger effect = higher value
[4] = system: Hepatitis C virus NS3 helicase; test: blockers of NS3h binding to ssDNA – biochemical, fluorescence polarization, LOPAC1280 library, primary screen (AID 687035; in the data active = inhibition above about 37%); conditions: Purified HCV NS3 helicase, Cy5-dT15 ssDNA binding fluorescence polarization; stronger effect = higher value; concentration not given here
[5] = compounds altering Cy5-DNA-NS3h complex signal – biochemical, LOPAC1280, artefact control for HCV NS3 helicase inhibitor project (AID 687037; call rule not given here); conditions: Cy5-DNA-NS3h complex fluorescence interference counterscreen
[6] = blockers of cellular phospholipid synthesis – cell-based, LOPAC library, screen 4, primary screen (AID 1347384; call rule not given here); conditions: animal cells, phospholipid biosynthesis inhibition screen; at 10 µM
[7] = blockers of polyQ-driven CASP3 activation – cell-based (AID 1583); conditions: polyglutamine-induced caspase-3 activation, cell assay; stronger effect = higher value;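 tested at 10 µM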
[8] = yeast 75Q aggregation reduction – 75Q-TubU reporter (AID 1593); conditions: Yeast 75Q polyglutamine aggregation reporter
[9] = restoration of touch response, mutant HTT neurons – whole organism, C. elegans mechanosensory neurons, N-terminal huntingtin (AID 1599); conditions: C. elegans polyQ-huntingtin mechanosensory neurons, stronger effect = higher value
[10] = blockers of cytochrome c efflux from mitochondria – biochemical, purified mitochondria (AID 1603); conditions: stronger effect = lower value;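 note: mouse liver mitochondria challenged with calcium chloride; signal normalized to the plate average as 100%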
[11] = polyglutamine aggregate formation blockers (AID 1604); conditions: polyglutamine-induced protein aggregation inhibition assay; stronger effect = higher value; tested at 2.5 µM
[12] = glutamate transport activators, MN-1 cells, MN-1 cell line (AID 1612); conditions: MN-1 motor neuron cells, stronger effect = higher value;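 note: tested at 1 µM final; 0% = mean of DMSO vehicle wells on each plate; positive means more glutamate uptake than control and negative means less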
[13] = GFP-Q80 aggregate reduction, neuronal-like cells, cell-based, NGF-treated PC12, GFPQ80 (AID 1614); conditions: PC12 NGF-treated GFP-polyQ80 inclusion reduction;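 note: lower means fewer inclusions and 0 means no inclusions at all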
[14] = 75Q-TubH aggregate inhibition, S. cerevisiae, yeast (AID 1616); conditions: S. cerevisiae 75Q-TubH polyglutamine aggregation suppression; stronger effect = higher value
[15] = compounds altering viability of human ES cells (AID 493140; call rule not given here;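 note: cells exposed to compounds for four days before counting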); conditions: human embryonic stem cell survival screen; stronger effect = higher value
[16] = P. berghei load reduction in hepatocytes – cell-based, HepG2, luciferase luminescence, HepG2 viability, primary screen (AID 624349; in the data active = parasite load remaining mostly below about 12%, no sharp cut-off; inactive = mostly above about 10%;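 note: 100% = mean of DMSO negative control wells on the same plate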); conditions: P. berghei liver stage in HepG2, luciferase luminescence, concentration not given here; parasite load remaining: stronger effect = lower value; viability: measured here: HepG2 viability without parasites
[17] = stronger effect = lower value, cell number ratio, induced over uninduced
[18] = measured here: relative caspase fold change +Dox/-Dox
[19] = measured here: total cells with miR-34 induction, stronger effect = lower value
[20] = measured here: total cells without miR-34 induction
[21] = MELAS cybrid survival, CellTiter-Glo 48 h, stronger effect = higher value
[22] = Rieske KO mouse fibroblast survival, CellTiter-Glo 72 h

## CNCCC(Oc1cccc2ccccc12)c1cccs1 (configuration not stated)
[1]; [17]
  fold change: 0.825 (inactive) and 0.844 (inactive) and 0.922 (inactive)
[1]; [18]
  fold change: 1.39 and 1.04 and 2.23
[1]; [19]
  cell count: 4830 and 5000 and 7370
[1]; [20]
  cell count: 5860 and 5930 and 7990
[2]; [21]
  z-score: -0.107 (inactive)
[2]; [22]
  z-score: -1.06
[3]
  z-score: -1.4 (inactive) and -1.81 (inactive)

## O=C(O)C=Cc1ccc(Cn2ccnc2)cc1
[1]; [17]
  fold change: 0.955 (inactive) and 0.883 (inactive) and 0.902 (inactive)
[1]; [18]
  fold change: 1.3 and 1.43 and 0.779
[1]; [19]
  cell count: 9560 and 7820 and 10000
[1]; [20]
  cell count: 10000 and 8860 and 11100
[2]; [21]
  z-score: -0.304 (inactive) and -0.385 (inactive)
[2]; [22]
  z-score: 0.761 and 0.973
[3]
  z-score: 0.575 (inactive)

## O=C(c1ccc(OCCCc2cnc[nH]2)cc1)C1CC1
[4]
  inhibition: -3% (inactive)
[5]
  fluorescence ratio (interference): 1 (inactive)
[1]; [17]
  fold change: 0.955 (inactive) and 1.01 (inactive)
[1]; [18]
  fold change: 1.12 and 0.82
[1]; [19]
  cell count: 9150 and 7760
[1]; [20]
  cell count: 9580 and 7660
[6]
  outcome: inactive
[2]; [21]
  z-score: -0.324 (inactive)
[2]; [22]
  z-score: -0.0656
[3]
  z-score: -1.01 (inactive)

## CCC1(c2ccccc2)NC(=O)N(C)C1=O (configuration not stated)
[7]
  inhibition: 6.58%
[8]
  score: 1.42
[9]
  rescue above control: 11.8
[10]
  cytochrome c release ratio: 0.46
[11]
  inhibition of aggregation: 79.3%
[12]
  glutamate uptake change: -9.05%
[13]
  inclusion score: 2
[14]
  aggregation suppression score: 1.34
[15]
  survival: 9.5 (inactive)
[16]
  parasite load remaining: 75.3% (inactive) and 65.4% (inactive)
  viability: 74.4% and 110%
[1]; [17]
  fold change: 0.978 (inactive) and 0.889 (inactive)
[1]; [18]
  fold change: 0.677 and 1.53
[1]; [19]
  cell count: 9090 and 9500
[1]; [20]
  cell count: 9300 and 10700
[2]; [21]
  z-score: 0.04 (inactive) and 0.144 (inactive)
[2]; [22]
  z-score: 0.0806 and -0.391
[3]
  z-score: 0.64 (inactive)

## Cc1nn(-c2ccccc2)c(C)c1C=NN1CCN(Cc2ccccc2)CC1
[4]
  inhibition: -4% (inactive)
[5]
  fluorescence ratio (interference): 1 (inactive)
[1]; [17]
  fold change: 0.991 (inactive) and 0.89 (inactive)
[1]; [18]
  fold change: 1.98 and 0.283
[1]; [19]
  cell count: 8530 and 7580
[1]; [20]
  cell count: 8610 and 8510
[6]
  outcome: inactive
[2]; [21]
  z-score: 1.46 (inactive)
[2]; [22]
  z-score: -0.978
[3]
  z-score: -0.13 (inactive)
